Experimental data as given in PubChem BioAssay (Tox21).
Records with an inconclusive call do not appear. A number with no mark means an inactive call. Calls come from the whole dose curve; as a rule, active = well fitted cell-killing curve with a large enough effect in the repeat runs; inconclusive = weak or mixed curves, or effect the other way; inactive = no such curve, though single readings can be large or run the other way.

Assay: qHTS assay for small molecule activators of the heat shock response signaling pathway - cell viability counter screen (AID 743209); note: nearly all actives have a fitted effect of over 50% in size
Conditions: HSE-bla HeLa viability, CellTiter-Glo luminescence, 5 h; series mostly up to 62.6 µM; activity change, negative = cytotoxicity: at the top concentration
Outline: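 HSE-bla HeLa cells plated overnight, then exposed to Tox21 compounds (23 nL in DMSO) for 5 h at 37 C. After the bla reporter read, CellTiter-Glo was added in the same wells and luminescence read after 30 min at room temperature.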
% is set by controls: 0 for no effect and ±100 for the full control effect.

Structure (SMILES) | activity change, negative = cytotoxicity
CCC/C=C/CO | 5.67%
CC1CN(c2ccccc2)NC1=O (stereo not drawn) | 2.7%
C/C(=N\O)[C@@H](C)NCC(C)(C)CN[C@H](C)/C(C)=N/O | 2.89%
CC(=O)O[C@H]1CC[C@@]2(C)C(=CC[C@@H]3[C@@H]2CC[C@]2(C)C(C(C)=O)=CC[C@@H]32)C1 | -6.12%
CC[C@H]1CC[C@H](NCc2cc3c(cc2OC)[C@H]2C[C@H]2C(=O)N3C)[C@H](c2ccccc2)N1 | -0.157%
Cc1onc(-c2ccccc2)c1C(=O)Cl | 5.65%
Cc1c(N)cccc1N | -1.78% [at 81.1 µM]
CCCOc1ccc2c(c1)CC[C@@H]1[C@@H]2CC[C@]2(C)C(OC)CC[C@@H]12 (stereo partly drawn) | -5.64%
CCCS(=O)c1ccc2nc(NC(=O)OC)[nH]c2c1 (stereo not drawn) | -13.4%
CC1=NN(c2cc(Cl)c(S(=O)(=O)O)cc2Cl)C(=O)C1N=Nc1ccc(S(=O)(=O)O)cc1 (stereo not drawn) | 4.54%
Nc1ccc2ccccc2c1S(=O)(=O)O | -11% [at 81.1 µM]
COC(=O)/C=C(/C)N | -6.75%
O=C(CCCl)NCc1ccccc1 | 14.3%
CN1CCN(N)CC1 | -6.25%
CN1CCC[C@@H]1Cc1c[nH]c2ccc(CCS(=O)(=O)c3ccccc3)cc12 | 11.7%
CCCCCCn1c(=O)c2c(ncn2C)n(C)c1=O | 5.48%
CCCC1CCC(=O)O1 (stereo not drawn) | 7.98%
Cc1cc(NS(=O)(=O)c2ccc(N)cc2)nc(C)n1 | -0.0143%
COC(=O)N[C@H](C(=O)N[C@@H](Cc1ccccc1)[C@@H](O)CN(Cc1ccc(-c2ccccn2)cc1)NC(=O)[C@@H](NC(=O)OC)C(C)(C)C)C(C)(C)C | 6.26%
CN(C)C(=O)NC1(c2ccccc2)CCN(CCC[C@]2(c3ccc(Cl)c(Cl)c3)CCCN(C(=O)c3ccccc3)C2)CC1 | -0.31% [at 29.1 µM]
O=C1Nc2ccc([N+](=O)[O-])cc2C1=O | -7.35%
O=C(C(Cl)Cl)N1CCOC12CCCCC2 | -3.77%
CN(C)CC[C@@H](c1ccc(Cl)cc1)c1ccccn1 | 2.05%
CCOC(=O)c1cc(=O)c2c(OCC(COc3cccc4oc(C(=O)OCC)cc(=O)c34)OC(=O)[C@@H](N)CCCCN)cccc2o1 | -0.749%
NC(=O)NS(=O)(=O)c1ccc(Cl)cc1 | 9.97%
Cc1nc(N)nc(N)c1-c1ccc(Cl)c(Cl)c1 | -9.53%
CC(Oc1c(Cl)cccc1Cl)C1=NCCN1 (stereo not drawn) | -1.99%
CC(C)C(=O)OCC(C)(C)C(O)C(C)C (stereo not drawn) | -21.5% [at 81.1 µM]
